In PubChem BioAssay (EPA / NIEHS) one finds AC50 and outcome data, which are given here for five compounds.

Read-out in assay [1]: Macrophage colony-stimulating factor (MCSF), CSF1 (gene 1435)
The assay can be described thus: BSK_hDFCGF_MCSF: BioMAP Diversity Plus: hDFCGF Assay for Macrophage colony-stimulating factor (MCSF) Biomarker Activity (AID 2283060). Conditions: primary human foreskin fibroblasts; actives raise or lower the signal. The gist of the method: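 Human foreskin primary fibroblasts were treated with test chemical for 24 h, and M-CSF was then measured by ELISA. Data were fitted bidirectionally against DMSO as the negative control and activity baseline.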

Assay [2] can be described thus: BSK_hDFCGF_SRB: Viability Assessment in the BioMAP Diversity Plus: hDFCGF Assay (AID 2283061).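 Also: cells exposed to compound for 24 h before the read.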 Conditions: primary human foreskin fibroblasts. The method, boiled down:
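Human foreskin primary fibroblasts were treated with compound and assessed 24 h after dosing. Total protein was measured by sulforhodamine B staining (0.1% SRB after 10% TCA fixation, 560 nm read) as a cytotoxicity marker, with bidirectional fitting against DMSO baseline.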

Read-out in assay [3]: TIMP metallopeptidase inhibitor 1 (TIMP1), TIMP1 (gene 7076)
The assay can be described thus: BSK_hDFCGF_TIMP1: BioMAP Diversity Plus: hDFCGF Assay for TIMP metallopeptidase inhibitor 1 (TIMP1) Biomarker Activity (AID 2283062). Conditions: primary human foreskin fibroblasts; actives raise or lower the signal. The gist of the method: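 Primary human foreskin fibroblasts in the hDFCGF system were dosed with compound for 24 h, then TIMP-1 was measured by ELISA. Activity was fitted bidirectionally relative to DMSO control; parallel SRB staining assessed cytotoxicity.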

Read-out in assay [4]: Monokine induced gamma interferon (MIG), CXCL9 (gene 4283)
The assay can be described thus: BSK_hDFCGF_MIG: BioMAP Diversity Plus: hDFCGF Assay for Monokine induced gamma interferon (MIG) Biomarker Activity (AID 2283063). Conditions: primary human foreskin fibroblasts; actives raise or lower the signal. The gist of the method: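 ELISA read-out of MIG from primary human dermal fibroblasts 24 h post-dosing. Gain or loss of signal fitted bidirectionally, DMSO as baseline.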

Read-out in assay [5]: Matrix Metallopeptidase 1 (MMP1), MMP1 (gene 4312)
The assay can be described thus: BSK_hDFCGF_MMP1: BioMAP Diversity Plus: hDFCGF Assay for Matrix Metallopeptidase 1 (MMP1) Biomarker Activity (AID 2283064). Conditions: primary human foreskin fibroblasts; actives raise or lower the signal. The method, boiled down:
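hDFCGF primary fibroblasts (human foreskin); chemical added; 24 h; MMP1 by ELISA; bidirectional fit vs DMSO.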

Read-out in assay [6]: Vascular cell adhesion molecule 1 (VCAM1), VCAM1 (gene 7412)
As to the kind of experiment: BSK_hDFCGF_VCAM1: BioMAP Diversity Plus: hDFCGF Assay for Vascular cell adhesion molecule 1 (VCAM1) Biomarker Activity (AID 2283065).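 As to AC50: VCAM-1 protein level quantified by ELISA after 24 h chemical exposure.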 Conditions: primary human foreskin fibroblasts; actives raise or lower the signal. The gist of the method:
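Primary human foreskin fibroblasts (hDFCGF system) were dosed with chemical and VCAM-1 was measured by ELISA 24 h later. Bidirectional curve fitting used DMSO as negative control and activity baseline.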

Read-out in assay [7]: Plasminogen activator inhibitor-1 (PAI1), SERPINE1 (gene 5054)
The assay can be described thus: BSK_hDFCGF_PAI1: BioMAP Diversity Plus: hDFCGF Assay for Plasminogen activator inhibitor-1 (PAI1) Biomarker Activity (AID 2283066). Conditions: primary human foreskin fibroblasts; actives raise or lower the signal. The gist of the method: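 Primary dermal fibroblasts (human foreskin), hDFCGF system; compound 24 h; PAI-1 by ELISA; bidirectional fit vs DMSO control.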

Read-out in assay [8]: Intercellular Adhesion Molecule 1 (ICAM1), ICAM1 (gene 3383)
As to the kind of experiment: BSK_KF3CT_ICAM1: BioMAP Diversity Plus: KF3CT Assay for Intercellular Adhesion Molecule 1 (ICAM1) Biomarker Activity (AID 2283067). Conditions: primary human keratinocytes with fibroblasts; actives raise or lower the signal. The method, boiled down:
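Human keratinocyte plus foreskin fibroblast primary co-culture was exposed to chemical for 24 h. ICAM-1 was then quantified by ELISA, and the data were fit bidirectionally against DMSO as the negative control and baseline.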

Read-out in assay [9]: Interferon-gamma inducible Protein 10 (IP10), CXCL10 (gene 3627)
As to the kind of experiment: BSK_KF3CT_IP10: BioMAP Diversity Plus: KF3CT Assay for Interferon-gamma inducible Protein 10 (IP10) Biomarker Activity (AID 2283068). Conditions: primary human keratinocytes with fibroblasts; actives raise or lower the signal. The method, boiled down:
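In a primary skin co-culture of keratinocytes and fibroblasts, IP-10 is quantified by ELISA at 24 h after dosing. SRB staining of parallel wells monitors overt toxicity. Curves are fitted both directions against DMSO.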

The nature of assay [10]: BSK_KF3CT_SRB: Viability Assessment in the BioMAP Diversity Plus: KF3CT Assay (AID 2283069).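 Also: fitted for both signal gain and loss against DMSO baseline.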 Conditions: primary human keratinocytes with fibroblasts. The method, boiled down:
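Keratinocytes co-cultured with foreskin fibroblasts (human primary); chemical added, 24 h; fix 10% TCA, stain 0.1% SRB, A560. Bidirectional fit vs DMSO.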

Read-out in assay [11]: Interleukin-1 alpha (IL1a), IL1A (gene 3552)
The assay can be described thus: BSK_KF3CT_IL1a: BioMAP Diversity Plus: KF3CT Assay for Interleukin-1 alpha (IL1a) Biomarker Activity (AID 2283070). Conditions: primary human keratinocytes with fibroblasts; actives raise or lower the signal. The gist of the method:
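Chemicals were dosed onto co-cultured human keratinocytes and foreskin fibroblasts, IL-1a was quantified by ELISA at 24 h, and activity was fitted in both directions relative to DMSO controls.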

Read-out in assay [12]: TIMP metallopeptidase inhibitor 2 (TIMP2), TIMP2 (gene 7077)
The assay can be described thus: BSK_KF3CT_TIMP2: BioMAP Diversity Plus: KF3CT Assay for TIMP metallopeptidase inhibitor 2 (TIMP2) Biomarker Activity (AID 2283071). Conditions: primary human keratinocytes with fibroblasts; actives raise or lower the signal. The method, boiled down: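 Cells: human keratinocytes co-cultured with foreskin fibroblasts. Treat with chemical, 24 h. Measure TIMP-2 by ELISA; fit curves bidirectionally vs DMSO baseline.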

Read-out in assay [13]: C-C motif chemokine 2 (Homo sapiens) (UniProt P13500)
The assay can be described thus: BSK_KF3CT_MCP1: BioMAP Diversity Plus: KF3CT Assay for Monocyte Chemoattractant Protein 1 (MCP1/CCL2) Biomarker Activity (AID 2283073). Conditions: primary human keratinocytes with fibroblasts; actives raise or lower the signal. The gist of the method: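 Human keratinocyte plus foreskin fibroblast primary co-culture exposed to chemical for 24 h. MCP-1 levels measured by ELISA. Bidirectional curve fitting relative to DMSO negative control as baseline.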

Read-out in assay [14]: urokinase plasminogen activator (uPA), PLAU (gene 5328)
The assay can be described thus: BSK_KF3CT_uPA: BioMAP Diversity Plus: KF3CT Assay for urokinase plasminogen activator (uPA) Biomarker Activity (AID 2283075). Conditions: primary human keratinocytes with fibroblasts; actives raise or lower the signal. The method, boiled down:
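ELISA readout of uPA, analyzed for signal gain or loss relative to DMSO, from a human primary keratinocyte–foreskin fibroblast co-culture measured 24 h after chemical treatment.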

Read-out in a further assay: CD40, CD40 (gene 958)
The assay can be described thus: BSK_LPS_CD40: BioMAP Diversity Plus: LPS Assay for CD40 Biomarker Activity (AID 2283076). Conditions: primary human HUVEC with PBMC; actives raise or lower the signal. The gist of the method: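 Primary human umbilical vein endothelial cells co-cultured with peripheral blood mononuclear cells, LPS-stimulated, were dosed with chemical and read 24 h later. CD40 levels were measured by ELISA and fitted bidirectionally against DMSO as negative control and baseline.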

Read-out in assay [15]: E-selectin (Homo sapiens) (UniProt P16581)
The assay can be described thus: BSK_LPS_Eselectin: BioMAP Diversity Plus: LPS Assay for Eselectin Biomarker Activity (AID 2283077). Conditions: primary human HUVEC with PBMC; actives raise or lower the signal. The gist of the method: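 Human umbilical vein endothelial cells co-cultured with peripheral blood mononuclear cells under LPS stimulation; E-selectin measured by ELISA 24 h after chemical dosing. Activity fitted bidirectionally against DMSO as negative control and baseline.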

Read-out in assay [16]: Interleukin-8 (IL8), CXCL8 (gene 3576)
As to the kind of experiment: BSK_LPS_IL8: BioMAP Diversity Plus: LPS Assay for Interleukin-8 (IL8) Biomarker Activity (AID 2283078). Conditions: primary human HUVEC with PBMC; actives raise or lower the signal. The method, boiled down:
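Human umbilical vein endothelial cells co-cultured with PBMC were stimulated with LPS; IL-8 levels were measured by ELISA 24 h after chemical dosing. Activity was fitted bidirectionally against DMSO as negative control and baseline.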

Assay [17] in a line: BSK_LPS_SRB: Viability Assessment in the BioMAP Diversity Plus: LPS Assay (AID 2283079).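 Also: total protein by sulforhodamine B absorbance as a cytotoxicity measure; measured one day after compound addition; fitted in both directions against DMSO so loss or gain of signal counts.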 Conditions: primary human HUVEC with PBMC. The gist of the method:
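Human umbilical vein endothelial cells co-cultured with PBMC (LPS system) were dosed for 24 h. Total protein was stained with 0.1% sulforhodamine B after 10% TCA fixation, read at 560 nm, and fitted bidirectionally against DMSO baseline.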

Read-out in assay [18]: Matrix Metallopeptidase 9 (MMP9), MMP9 (gene 4318)
The assay can be described thus: BSK_KF3CT_MMP9: BioMAP Diversity Plus: KF3CT Assay for Matrix Metallopeptidase 9 (MMP9) Biomarker Activity (AID 2283074). Conditions: primary human keratinocytes with fibroblasts; actives raise or lower the signal. The method, boiled down: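 Human keratinocyte/foreskin fibroblast co-culture; compound added; 24 h; MMP-9 by ELISA; bidirectional fit vs DMSO baseline.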

Read-out in assay [19]: Interleukin-1 alpha (IL1a), IL1A (gene 3552)
The assay can be described thus: BSK_LPS_IL1a: BioMAP Diversity Plus: LPS Assay for Interleukin-1 alpha (IL1a) Biomarker Activity (AID 2283080). Conditions: primary human HUVEC with PBMC; actives raise or lower the signal. The gist of the method:
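Human umbilical vein endothelial cells co-cultured with peripheral blood mononuclear cells were LPS-stimulated and exposed to test chemicals for 24 h. IL-1 alpha was quantified by ELISA, with bidirectional curve fitting against DMSO as the negative control and baseline.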

Several values for one entry are separate records, joined by “and”; a condition that tells them apart may be missing. Equal entries are not always repeated. More than one record can exist for a structure, and the calls need not agree. Activity calls are given as the source filed them. The calls were made as follows: active = hit-call score of the fitted dose curve at least 0.9, where 1 is the maximum; inactive = score below 0.9.

Chain of E-selectin (Homo sapiens) (P16581 whole entry, looked up): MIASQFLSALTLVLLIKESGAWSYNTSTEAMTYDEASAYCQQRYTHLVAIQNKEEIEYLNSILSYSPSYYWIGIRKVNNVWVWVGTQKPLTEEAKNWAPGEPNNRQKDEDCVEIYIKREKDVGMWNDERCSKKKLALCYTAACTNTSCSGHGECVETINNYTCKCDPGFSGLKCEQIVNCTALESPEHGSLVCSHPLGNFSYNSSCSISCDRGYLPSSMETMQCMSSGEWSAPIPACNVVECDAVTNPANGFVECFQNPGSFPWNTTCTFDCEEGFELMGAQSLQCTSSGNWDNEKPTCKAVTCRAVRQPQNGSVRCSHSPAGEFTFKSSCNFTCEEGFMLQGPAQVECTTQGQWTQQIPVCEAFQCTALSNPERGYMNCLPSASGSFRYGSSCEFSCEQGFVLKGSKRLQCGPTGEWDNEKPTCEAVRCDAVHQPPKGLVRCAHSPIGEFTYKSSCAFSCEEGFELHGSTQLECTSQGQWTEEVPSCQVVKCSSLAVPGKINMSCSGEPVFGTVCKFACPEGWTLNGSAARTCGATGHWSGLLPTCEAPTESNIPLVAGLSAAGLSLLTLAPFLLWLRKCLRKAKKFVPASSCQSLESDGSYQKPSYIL

By AC50 is commonly meant the midpoint of the concentration-response curve, whichever way the signal moves. In the case of `OCC(F)(F)C(F)(F)C(F)(F)C(F)(F)C(F)(F)C(F)(F)F`, the AC50 was 48.6 µM (active) and 49.4 µM (active) in assay [1]; 45.4 µM (active) in [2]; 49.3 µM (active) in assay [5]; 54.6 µM (active) and 46 µM (active) in [6]; 47.6 µM (active) in assay [7]. Besides, the result in assay [2], in [3], in assay [4], in assay [5], in assay [7] and in [8] was inactive. Also, the outcome in assay [9], in assay [10], in [11], in assay [12], in assay [13] and in assay [14] was inactive. In addition, the outcome with CD40, CD40 (gene 958) was “inactive”; in assay [15], “inactive”; in assay [16] it was “inactive”; in assay [17] it was “inactive”.
On to `OCC(F)(F)C(F)(F)C(F)(F)C(F)F`, for which the outcome in assay [1], in [2], in assay [3], in assay [4], in assay [5] and in assay [6] was inactive. The outcome in [7], in assay [8], in assay [9], in assay [10], in assay [11] and in assay [12] was inactive. Further, the outcome in assay [13] is “inactive”; in assay [18], “inactive”; in assay [14] it was “inactive”; with CD40, CD40 (gene 958), “inactive”; in assay [15] it was “inactive”; in assay [16], “inactive”. The outcome in [17] was inactive. Besides, in [7], the half-maximal activity concentration (AC50) was 1.98 µM (active).
Consider `CCCCOCCOCCOC(=O)CCCCC(=O)OCCOCCOCCCC`, for which the outcome in [1], in [2], in assay [3], in [4], in [5] and in [6] was inactive. The result in [7], in [8], in assay [9], in assay [10], in assay [12] and in [13] was inactive. Further, the outcome in assay [18] is “inactive”; in assay [14], “inactive”; with CD40, CD40 (gene 958) it was “inactive”; in assay [15] it was “inactive”; in assay [16], “inactive”; in assay [17], “inactive”. Besides, in [11], the AC50 is 2.19 µM (active).
Consider `O=C(O)C(F)(F)C(F)(F)C(F)F`, for which the outcome in [1], in assay [2], in assay [3], in assay [4], in [5] and in assay [6] was inactive. Moreover, the result in assay [7], in [8], in [9], in assay [10], in assay [11] and in assay [12] was inactive. For the same compound, the outcome was “inactive” in assay [13]; “inactive” in assay [18]; “inactive” in assay [14]; “inactive” in the assay with CD40, CD40 (gene 958); “inactive” in [15]; “inactive” in assay [16]. The result in assay [17] and in [19] was inactive.
As to `C=CC(F)(F)C(F)(F)C(F)(F)C(F)(F)C(F)(F)C(F)(F)C(F)(F)C(F)(F)F`, the result in [1], in assay [2], in assay [3], in assay [4], in [5] and in assay [6] was inactive. Moreover, the result in assay [7], in [8], in assay [9], in assay [10], in assay [11] and in assay [12] was inactive. Besides, the outcome is “inactive” in assay [13]; “inactive” in assay [18]; “inactive” in [14]; “inactive” with CD40, CD40 (gene 958); “inactive” in assay [15]; “inactive” in assay [16]. In addition, the result in assay [17] and in [19] was inactive.
